Reference: PubChem BioAssay AID743152 (Broad Institute, 2013)
The source made the active and inactive calls.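 How the source made its calls: active means compounds that cut cell ATP glow, with a fitted half-effect dose at or under their top tested dose; inconclusive means flat partial loss of 30 to 70 percent, or poor fit; inactive means the rest.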

Test: A549 cell cytotoxicity, dose response, cytotoxicity control, CellTiter-Glo luminescence, dry powder, set 2 (AID 743152)
Details: A549 viability, CellTiter-Glo ATP luminescence, 72 h; series mostly up to 26 µM

| Structure (SMILES) | outcome |
| --- | --- |
| C[C@@H]1CC(=O)NN=C1c1ccc(C2CCCCC2)cc1 | inactive |
| C[C@@H]1CC(=O)NN=C1c1ccc(Cl)cc1 | inactive |
| C[C@@H]1CC(=O)NN=C1c1ccc(N2CCOCC2)c(F)c1 | inactive |
| C[C@H]1CC(=O)NN=C1c1ccc(N2CCOCC2)c(F)c1 | inactive |
| COc1cc2c(cc1OC)-c1cc(=Nc3c(C)cc(C)cc3C)n(C)c(=O)n1CC2 | inactive |
| C[C@@H]1CC(=O)NN=C1c1ccc(-c2cncnc2)cc1 | inactive |
| CC(=O)Nc1ccc(C2=NNC(=O)C[C@H]2C)cc1[N+](=O)[O-] | inactive |
| C[C@@H]1CC(=O)NN=C1c1ccc(N2CCOCC2)cc1 | inactive |
| C[C@@H]1CC(=O)NN=C1c1ccc(F)c(F)c1 | inactive |
| CCN(CC)c1ccc(C2=NNC(=O)CC2C)cc1[N+](=O)[O-] (stereo not drawn) | inactive |
| CCN1N=C(c2ccc(N(CC)CC)cc2)[C@H](C)CC1=O | inactive |
| Cn1c(NC(=O)c2ccccc2)nc2ccccc21 | inactive |
| O=C1CN2Cc3c(ccc(Cl)c3Cl)N=C2N1 | inactive |
